Tests used:
Test in all cases: PBM binding z-score (relative to random genomic background probes); higher = stronger binding; sequences stand for … in GC…GCGATTGACAGCGTAGAATGAAGG
[1] = test system: RARb homodimer (NR concentration 270 nM)
How it was run: (§1)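 Binding z-scores were set against random background probes. The data came from custom Agilent 4×180K protein-binding microarrays carrying double-stranded probes with 34-nt variable regions, incubated 1 h with ligand-free nuclear receptor dimers. Partner-specific antibodies detected binding, and scanned fluorescence was regression-normalized.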

[2] = test system: RARg:RXRa (NR concentration 270 nM, RXRa partner concentration 90 nM)
How it was run: as §1

[3] = test system: RARg homodimer (NR concentration 270 nM)
How it was run: as §1

[4] = test system: RXRa DBDmut IVT, anti-RXR (DBD mutation: RXRa K156A/R161A, NR concentration 90 nM)
How it was run: as §1

[5] = test system: RXRa homodimer (NR concentration 180 nM)
How it was run: as §1

[6] = test system: THRa:RXRa (NR concentration 90 nM, RXRa partner concentration 90 nM)
How it was run: as §1

[7] = test system: THRa homodimer (NR concentration 90 nM)
How it was run: as §1

[8] = test system: VDR homodimer (NR concentration 270 nM)
How it was run: as §1

Sequence | PBM binding z-score [1] | PBM binding z-score [2] | PBM binding z-score [3] | PBM binding z-score [4] | PBM binding z-score [5] | PBM binding z-score [6] | PBM binding z-score [7] | PBM binding z-score [8]
ATATCTAGGTTAAGGGTCATTCAGGTTGGTTCGC | 3.97 | 4.82 | 3.86 | 2.66 | 5.68 | 3.82 | 2.49 | 4.63
TTACCAAGGAGAAGGTCGTTGATCCCTCTGTAGA | 0.592 | 0.225 | 0.0485 | -0.392 | 1.27 | 0.759 | -0.096 | 0.372
ACTAGCAGGCCAATGGTCACTCAAGATTAGTCCG | 0.496 | 0.131 | 0.545 | -0.107 | 0.0416 | -0.312 | -0.672 | -0.707
TCACATAGGTAAAGGTGAAAGTCGAACGATATGA | 1.65 | 1.65 | 1.26 | 1.26 | 2.34 | 1.44 | -0.0581 | -0.223
TCGAGTAGGTTAGTCGGGGCATTTAGCCAACATA | 0.426 | 0.175 | -0.0384 | 0.477 | 0.261 | 1.12 | -0.042 | 0.418
CGTCCAAGGTCAGAGAGGTCTGTGAATGCCGAGT | 3.99 | 4.61 | 5.25 | 2.64 | 3.4 | 3.38 | 1.64 | 1.65
GATACAGGGTCAAGGCCAGAGAACGCGTATTGAT | 3.34 | 5.35 | 5.23 | 2.64 | 6.11 | 3.3 | 1.3 | 1.59
CGTCCAAGGTCTATGCTAGGTCAGTGAAAGCATT | 2.43 | 1.52 | 1.37 | 0.335 | 0.248 | 2.21 | 0.687 | 0.404
CGTCCAAGGTCAATGCTATGTCAGTGAAAGCATT | 4 | 5.86 | 6.28 | 3.14 | 4.94 | 3.81 | 1.93 | 2.37
CATACAGGGTCAGCTAGGCCAGAGCAGGGACGGC | 3.07 | 4.3 | 4.47 | 1.32 | 4.21 | 3.18 | 0.613 | 0.954
GCATAAAGGTAATACAAGGTGAAAGTCCGATTGT | 1.18 | 1.15 | 0.92 | 0.231 | 1.32 | 4.64 | 0.994 | 0.291
CCTACTAGGCCAAAAAGGTCATTGATGCCGATAA | 4.74 | 4.81 | 4.61 | 1.38 | 4.95 | 3.35 | 0.809 | 2.99
TCTGCTTGGTCAGTTGGTCAGCTAACGAGCTGCC | 0.226 | -0.172 | -0.0396 | -0.00109 | -0.439 | -0.465 | -0.841 | -1.2
CGCACTAGGTCAAGGACAGTGAATCTCCGCACGC | 3.34 | 3.82 | 4.48 | 1.72 | 2.63 | 3.03 | 2.15 | 0.387
TCAAGTAGGTTAGGGGCATTCAGAATGGCGTCGA | 1.23 | 0.789 | 0.56 | 1.29 | 1.08 | 1.45 | 0.575 | 1.48
ATCTCTAGGTAAAGATCGTTCAGTGAATGCAAAT | 0.111 | 0.0557 | 0.231 | -0.238 | -0.178 | 0.22 | -0.0507 | 0.139
CGAACTAGGGCATGAGTTGATAGCAAATGCCGAT | 0.222 | 0.852 | 0.834 | 0.394 | 0.388 | 0.0506 | -0.493 | 0.329
CCTTACGGCTCACTGACAGGTTATAGCATTTGGA | 0.213 | 0.216 | 0.301 | 0.689 | 0.388 | 0.0321 | 0.195 | -0.0205
CCTGCTATGTCAATGGTCAGCTAAAGCAGCTCGC | 0.33 | 0.00581 | 0.0986 | 0.386 | -0.174 | -0.688 | -0.637 | -0.777

Sequence | PBM binding z-score [1] | PBM binding z-score [2] | PBM binding z-score [3] | PBM binding z-score [4] | PBM binding z-score [5] | PBM binding z-score [6] | PBM binding z-score [7] | PBM binding z-score [8]
ACTCCGAGGACAAAGGTCAGAGCTACGCCAGTGA | 4.47 | 6.28 | 5.92 | 1.97 | 6.11 | 4.27 | 2.29 | 1.67
CCTTACGCGTCACTGACAGGTTATAGCATTTGGA | 0.655 | 0.439 | 0.151 | 1 | 0.414 | 0.506 | 0.512 | 0.287
CGAACGAGGGCATGAGATGATAGCAAATGCCGAT | 0.674 | 1.28 | 1.64 | 1.82 | 0.882 | 0.979 | -0.224 | 0.831
TGTCAAAGTTGAAAGGTAACGTAAGTATCCACAC | 1.36 | 2.23 | 1.4 | -0.369 | 2.69 | 1.77 | -0.382 | -0.281
CCTGCTAGGTCATAGTCAGCTAATCTACAGTATG | 2.32 | 3.3 | 3.57 | 2.08 | 2.13 | 2.62 | 0.766 | 0.519
CGTCCAAGGACAGAGAGGTCAGTGAATGCCGAGT | 4 | 3.21 | 3.98 | 1.29 | 2.11 | 3.27 | 1.69 | 2.7
ATGCCAAGGTGATCGTGAGGTCGTTGATACTAAC | 1.42 | 2.12 | 0.718 | 0.41 | 1.52 | 3.54 | 2.25 | 2.53
GGAAAGAGGGCATTCGAGTTGATAGCATGGCGAT | 1.42 | 1.81 | 1.82 | 2.67 | 1.32 | 3.61 | -0.358 | 2.71
AGTCAAAGTACATCTAGGTAACGTAAGATATGCT | -0.123 | 0.265 | 0.944 | 0.854 | 0.346 | 0.814 | -0.353 | 0.155
ATCTCTAGGTAAAGATAATTCAGTGAATGCAAAT | -0.268 | 0.658 | 0.648 | 0.0492 | 0.365 | 0.654 | 0.0536 | -0.00622
CCTACTGGGCCAAAAAGGTCATGGATGCCGATAA | 1.31 | 5 | 4.57 | 0.231 | 5.58 | 3.41 | 1.05 | 1.81
CCGACTGGGGCATAGGGTTACCATAAGCCAGCCC | 0.968 | 1.34 | 0.885 | -1.32 | 1.21 | 0.957 | -0.244 | -1.05
ATCTCTACGTAAAGTTCAGTGAAAGATCGATAGA | 2.6 | 2.27 | 2.86 | 1.51 | 1.2 | 0.674 | -0.289 | 2.27
ACATGTAGGTTATCGGGTCATTCAGTTTGCGCAT | 3.23 | 3.35 | 2.41 | 1.87 | 3.6 | 3.32 | 3.05 | 4.06
GCTACTGGGGCATCAGCAGGTTACCATAACTTAA | 0.946 | 0.791 | 0.586 | 0.403 | 0.169 | 1.09 | 0.00611 | -0.67
CCTACTGGGCCATTCAGAGGTCATTGGTCATATG | 4.14 | 4.18 | 2.64 | 0.884 | 3.6 | 3.14 | 1.34 | 3.34
TCTTGTACATCAACAGGAGGTTAAGAAAGATCGA | 0.799 | 0.549 | 0.344 | 0.744 | 0.927 | 0.755 | -0.281 | 0.136
AGAACGAGGGCAATGAGTTTATAGCACGGGTGGC | 1.18 | 1.27 | 1.88 | 2.91 | 0.965 | 0.983 | -0.489 | 5.83
CGTCCAAGGTCAGCAGGTCAGGGAAAGCGACGTG | 5.01 | 6.64 | 7.24 | 2.62 | 5.64 | 3.84 | 2.59 | 1.53

Sequence | PBM binding z-score [1] | PBM binding z-score [2] | PBM binding z-score [3] | PBM binding z-score [4] | PBM binding z-score [5] | PBM binding z-score [6] | PBM binding z-score [7] | PBM binding z-score [8]
ATCGAAAGGTCGAGGTGAGTCTAGAGAAAGGGAA | 2.89 | 4.34 | 4.48 | 0.715 | 4.46 | 3.01 | 0.76 | 0.695
ACTTACGCGTCAACGAGGTTATAGCACGCGTATA | 0.406 | 0.413 | 0.22 | 0.579 | 1.09 | 1.52 | 0.379 | 0.536
TCTCGGAGGACACGAAGGTCCGAGCTTTCCAGAG | 0.577 | 0.296 | 1.3 | 0.546 | -0.235 | 1.26 | -0.0585 | -0.315
CCGACTGGGGCAGAAAGGTTACTATACCATCCGG | 1.91 | 1.26 | 1.23 | -0.158 | 1.3 | 0.534 | -0.377 | -0.181
TCTAGTTGGTCACCGAGGTCACACACGACGGGTA | 4.5 | 4.8 | 4.64 | 1.4 | 5.06 | 4.2 | 4.2 | 3.89
TCTATTTGTTGAAGGGCAACCGACGAGTCCGTTT | 1.57 | 0.705 | 1.07 | 1.55 | 0.578 | 0.482 | 0.62 | 1.92
ACTAGCAGCCCAAGGGTCACTCAAGATTAGTCCG | 3.74 | 3.55 | 3.23 | 0.283 | 3.67 | 2.45 | 0.307 | 0.863
CCGACTGGGGCAGAAAGGTTACCATTCCATCCGG | 1.92 | 1.35 | 1 | -0.71 | 1.3 | 0.555 | -0.451 | -0.34
ATCTCTAGGGAAAGATAGTTCAGTGAATGCAAAT | 0.675 | 0.502 | 0.656 | 0.0504 | 0.0958 | 0.201 | -0.33 | 0.635
CCTAGCAGGCCAACCTGGGTCACTCAAGGCTTGA | 2.56 | 1.54 | 2.02 | -0.209 | 1.23 | 3.63 | 0.233 | -0.163
AACTCTAGGTAAAGTTCAGTGAAAGATCGATAGA | 2.3 | 1.97 | 2.32 | 1.44 | 1.19 | 0.938 | -0.396 | 1.64
CAAACTATGTCACAGAGGTCAAAGTCCGTGCGTA | 4.82 | 5.68 | 5.01 | 2.12 | 6.58 | 3.83 | 1.89 | 4.59
TCTTGTAGATCTATAGAGGTTAAGAAAGTGCGCT | 1.12 | 0.795 | 0.399 | 0.575 | 1.43 | 1.35 | -0.418 | 0.121
TCTCGGAGGACACGAAGGTCATAGCTTTCCAGAG | 3.93 | 4.04 | 4.13 | 1.41 | 3.28 | 3.55 | 1.66 | 3.09
AGAATGAGGTTACCAAAGATCAGGGAAACGCTTG | 0.765 | 2.19 | 1.68 | 1.25 | 2.57 | 3.04 | 0.9 | 0.1
ATATGTAGGTTATCGGGTCAATCAGTTTGCGCAT | 3.02 | 3.59 | 2.68 | 1.45 | 3.75 | 3.3 | 2.53 | 2.85
CCTACTGGGCCAAAAAGGGCATTGATGCCGATAA | 1.32 | 0.413 | 0.776 | -0.51 | 0.0736 | 0.26 | -0.987 | 0.107
GCTTGCAGATCAAGGTTAAGAAAGACTAAGCTAA | -0.0263 | 0.321 | 0.141 | -0.00088 | 0.55 | 1.16 | -0.514 | -0.323
TTACCAAGGTGAGCTGTGGTCGTTGATCCAACTC | 0.173 | 0.108 | -0.154 | -0.592 | 0.152 | 1.78 | -0.136 | -0.783

From the supplement of paper PMC6555819
